According to the supplement of paper PMC3334620:
In all, about 33,000 sequences were measured (“E-score (-0.5 to 0.5)”: median about -0.017, highest 2% from about 0.3 on). For the sample, the highest values were picked, then their nearest neighbours and some sequences at random.

Each sequence was assayed against T1, Sut1 (UniProt P53032) (assay: PBM E-score (8-mer binding enrichment) (E-score (-0.5 to 0.5)); higher = stronger / more preferred TF binding). Details: protein concentration: 200 nM; construct: GST-full length.
T1 sequence: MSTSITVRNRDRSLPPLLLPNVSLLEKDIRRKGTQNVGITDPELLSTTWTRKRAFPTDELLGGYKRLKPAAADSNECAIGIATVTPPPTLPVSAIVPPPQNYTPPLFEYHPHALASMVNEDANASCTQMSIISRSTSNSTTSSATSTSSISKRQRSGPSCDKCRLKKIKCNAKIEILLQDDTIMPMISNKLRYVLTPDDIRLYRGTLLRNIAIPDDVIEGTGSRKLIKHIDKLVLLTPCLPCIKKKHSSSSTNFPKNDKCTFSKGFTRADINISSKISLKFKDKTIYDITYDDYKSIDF
Description: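 Universal 'all 10-mer' protein binding microarrays (Agilent AMADID 015681) probed with GST-tagged S. cerevisiae TFs (full-length or DBD) made by in vitro transcription/translation (PURExpress), about 100-200 nM. Bound TF was detected with fluorescent anti-GST. Each ungapped 8-mer (which stands for itself and its reverse complement) is scored by the PBM enrichment score (E-score), a modified Wilcoxon-Mann-Whitney statistic from -0.5 to +0.5, computed with the Universal PBM Analysis Suite. Scale: above 0.35 generally sequence-specific binding.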

Sequence | PBM E-score
CGAGCGTC | -0.241
ACTATTCT | 0.0103
GCGGAGTA | 0.458
GCTCCGGA | 0.442
CGTCGGAG | 0.422
CCGACAAG | 0.115
GACCGGGC | -0.0226
AACTTATG | 0.0687
ACTCCCCG | 0.196
ACAAGAAA | 0.218
ATATTTAC | 0.282
ACGGTCTA | -0.0922
CGGATCAA | 0.16
AGGATACT | -0.0531
CAATTTAA | 0.317
TACACGGA | 0.335
AAACAAAG | 0.322
CATCGAAC | -0.0517
CATTCTGA | 0.00217
CGGAGAGC | 0.109
ACTATAAA | 0.321
TAACCGGA | 0.332
AACGGATA | 0.285
CTCTCCGC | 0.18
CCAACCCG | -0.172

Sequence | PBM E-score
CCCCGAGC | 0.163
CTCAGGAC | -0.127
AAACAAAA | 0.197
CGCATAAG | -0.0216
CAGAGAAC | -0.299
CTTCACTA | 0.252
CTGATTTC | 0.0415
AGCTCGGC | -0.00249
AGCCTTCG | -0.203
ATAATTAT | 0.39
GTATAACA | 0.215
CATACGGG | -0.186
ATGTCCGC | 0.282
AAGAGTTA | 0.12
AATCGTTG | 0.0316
ACCAGAGT | -0.256
GCCTGGCA | -0.3
AACTTCTA | 0.131
CATCTCCC | -0.138
TGTTTAAA | 0.111
AGAATTGG | 0.13
TATAATAA | 0.298
AACCGAGA | 0.195
TAAATAGA | 0.0796
CATCTGCG | -0.0835

Sequence | PBM E-score
AGTATCGG | 0.176
ATCGGACA | 0.257
ATTTATCG | 0.191
ATTAGATC | 0.0421
ACGGAGCT | 0.386
ATGACTGC | 0.00267
AAGGTCTC | -0.0653
ACGCAAAC | -0.0168
AGGACATA | -0.0903
CTTCGCAA | -0.0605
ACCGTTAG | 0.00367
CGCATTCC | -0.284
ACTATATA | 0.308
AGCCTTTG | -0.165
ACATTTAC | 0.168
ATTTAACC | 0.154
GCGCTAAC | -0.0641
CGGAAAGC | 0.275
GGCTCCCC | -0.226
GCTCATGA | -0.172
GTTGGTGA | -0.0399
CGAAATAC | 0.215
CGACGGAC | 0.349
TTTGAAAA | 0.31
CTTCCGGC | 0.0877

Sequence | PBM E-score
ACTATATC | 0.209
ACTCCGGG | 0.491
AGTCGGAG | 0.316
CAGCTATC | -0.207
ATAAAATG | 0.289
AAGCCATC | 0.0153
CCTCCCGA | -0.289
CAAGTCAC | -0.0175
AAGAGATC | -0.168
ACGGACCG | -0.0134
ACATCGCA | -0.067
GGCCCGCA | -0.113
TACTCTCA | 0.0648
AGCCCGGC | 0.00111
GAAAGAAA | 0.294
AACCCGTA | -0.0786
AAAAATTC | 0.235
ATCGGAAG | 0.253
CCTCCGGC | 0.106
ATATAACG | 0.299
ACAAGCAG | 0.0716
CCGATAAC | 0.18
AGACGGAT | 0.0639
AAAAGCAA | 0.242
GAATTGTA | 0.128

Sequence | PBM E-score
AGCTATCA | -0.0476
AGGTCTAA | -0.0642
ATCGGAAC | 0.14
ACCTGTGG | -0.141
CGCCCGGC | -0.0194
AGCCTCAG | -0.139
AGGTGTGG | -0.0561
ATTTATCC | 0.33
AAAAAACT | 0.198
GGGATGGA | -0.0689
AGCCACTG | -0.0195
TCGTTCCA | -0.0676
GGAGTAAA | 0.333
AGAAATGG | -0.012
AGAGGCTC | -0.103
TCTGGTAA | -0.0251
ACATCGGC | -0.0386
AGGTCGGC | -0.131
ATCTGAGC | 0.113
AGGTCCGG | 0.461
ATCAATTA | 0.31
GGCTCCGA | 0.338
TATTCGCA | 0.0506
GTAGCTCA | -0.0732
TCCACTAA | 0.0668

Sequence | PBM E-score
GCAGGTAC | -0.132
ACCCCGAA | 0.332
AAGCTCCC | -0.156
CGGACATC | 0.406
AACCCCGA | 0.447
ATGTAATA | 0.307
CGAAGTCC | 0.378
CTTTCGGA | 0.395
AATTCCCA | 0.0113
GGAGAGCA | -0.125
AACTTACT | 0.0273
ACAAGTCG | -0.264
ATCAACTC | -0.0768
ACAACGGA | 0.335
CCGGAAGA | 0.312
ACCTCTCG | -0.047
GCGCCAGA | -0.088
AACCCCTC | -0.198
CTCCGGTC | 0.418
AGGAGATC | 0.0207
GGCGTTGA | -0.134
GCCTTAAA | 0.0657
CTGAGTGC | -0.199
ATAAAGAA | 0.19
GAGTGAAC | -0.111

Sequence | PBM E-score
CTTCTGGA | -0.0307
AATCTGTC | 0.133
ACGGAAAT | 0.344
AACTCTGT | -0.0734
GTACCGCA | 0.102
ACCCGGTC | -0.124
GATAACAA | 0.205
ATAGTCCG | 0.473
GAAGTTTA | 0.319
CGGAGCCA | 0.294
TGTCCAAA | 0.124
CGACTCCC | -0.211
CGTCAAGA | -0.239
CAAGGGGA | -0.185
AATTTTAC | 0.27
GACTTCGC | 0.0243
TCACCGGA | 0.397
GCGGAGCA | 0.152
GAGTTGAA | 0.18
ACGGTATA | -0.115
AATCGGTG | 0.0417
AAATTTTA | 0.125
